Source: PubChem BioAssay AID1053173 (Broad Institute, 2014)
The whole screen tested about 1,500 compounds, of which about 390 (26%) were called active. No rule for the calls is given here. A selection follows. Entries with a potency or affinity are not part of this list.

Target: Histone-lysine N-methyltransferase NSD2 (Homo sapiens) (UniProt O96028)
Assay: NSD2 methyltransferase inhibitors, dose response, biochemical, AlphaScreen, cherry-picked samples (AID 1053173)
Details: NSD2 H4 peptide methylation, 120 min; series mostly up to 10 µM

Chain of Histone-lysine N-methyltransferase NSD2 (Homo sapiens) (O96028 whole entry, looked up): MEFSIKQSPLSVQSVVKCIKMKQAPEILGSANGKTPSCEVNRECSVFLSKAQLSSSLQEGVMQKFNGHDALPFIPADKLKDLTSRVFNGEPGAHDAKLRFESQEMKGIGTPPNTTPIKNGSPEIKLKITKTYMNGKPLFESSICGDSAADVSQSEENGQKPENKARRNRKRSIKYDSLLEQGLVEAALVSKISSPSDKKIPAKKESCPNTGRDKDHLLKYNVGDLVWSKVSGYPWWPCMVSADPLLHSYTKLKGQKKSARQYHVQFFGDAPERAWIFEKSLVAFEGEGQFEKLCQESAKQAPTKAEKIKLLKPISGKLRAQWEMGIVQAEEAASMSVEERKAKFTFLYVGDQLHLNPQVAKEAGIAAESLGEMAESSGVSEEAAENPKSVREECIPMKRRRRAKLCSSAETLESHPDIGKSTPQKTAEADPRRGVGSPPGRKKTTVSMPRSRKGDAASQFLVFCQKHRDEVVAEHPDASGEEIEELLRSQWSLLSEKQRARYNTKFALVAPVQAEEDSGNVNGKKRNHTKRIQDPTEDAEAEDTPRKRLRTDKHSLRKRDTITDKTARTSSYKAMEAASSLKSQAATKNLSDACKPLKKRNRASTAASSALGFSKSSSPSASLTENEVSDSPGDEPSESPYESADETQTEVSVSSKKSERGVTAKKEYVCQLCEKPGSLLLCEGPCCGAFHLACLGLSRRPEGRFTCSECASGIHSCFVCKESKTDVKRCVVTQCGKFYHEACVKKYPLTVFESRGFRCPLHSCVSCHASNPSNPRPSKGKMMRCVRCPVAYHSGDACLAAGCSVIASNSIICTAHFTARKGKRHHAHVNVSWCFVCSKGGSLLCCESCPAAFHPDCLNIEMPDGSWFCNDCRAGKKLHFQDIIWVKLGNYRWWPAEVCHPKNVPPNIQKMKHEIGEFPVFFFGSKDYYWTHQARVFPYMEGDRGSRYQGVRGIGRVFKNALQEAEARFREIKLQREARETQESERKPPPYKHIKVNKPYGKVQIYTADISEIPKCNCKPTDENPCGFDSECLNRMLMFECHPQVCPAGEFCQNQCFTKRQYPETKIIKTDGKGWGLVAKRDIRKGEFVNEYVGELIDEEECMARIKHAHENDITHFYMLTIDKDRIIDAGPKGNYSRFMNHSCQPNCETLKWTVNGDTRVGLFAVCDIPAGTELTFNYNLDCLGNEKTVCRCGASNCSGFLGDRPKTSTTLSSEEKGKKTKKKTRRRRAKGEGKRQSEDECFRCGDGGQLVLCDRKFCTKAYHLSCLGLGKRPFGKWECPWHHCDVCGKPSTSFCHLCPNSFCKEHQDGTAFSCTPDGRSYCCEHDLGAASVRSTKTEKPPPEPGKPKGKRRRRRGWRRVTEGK

outcome, inactive:
O=C(NC1=NCCS1)c1csc2ccccc12
O=C(Nc1cc(C(F)(F)F)ccc1N1CCCC1)C1CC(=O)N(Cc2ccccc2)C1 (stereo not given)
Cc1cc(C)c(NC(=S)N(C)C)cc1C
COc1ccc(C2/C(=C(\O)c3cccc(OC)c3)C(=O)C(=O)N2c2ccccn2)cc1 (stereo not given)
COc1ccc(C(=O)N[C@H](C(=O)NCc2ccc(C)cc2)C(C)C)cc1
Cc1ccc(C)c(S(=O)(=O)N2CCCOC2CNC(=O)C(=O)NCc2cccnc2)c1 (stereo not given)
Nc1c2c(=O)[nH]c(O)cc2nn1-c1ccccc1
COc1ccc(OC)c(C(=O)Nc2c(O)ccc3ccccc23)c1
O=c1[nH]c(CN2CCCCC2)ccc1O
Cc1cc(=O)n2[nH]c(-c3ccco3)nc2n1
Cc1onc(-c2c(Cl)cccc2Cl)c1C(=O)ONC(=O)c1cc(C(F)(F)F)cc(C(F)(F)F)c1
O=[N+]([O-])c1ccc(-c2cccnc2)cc1
O=c1c2ccc([N+](=O)[O-])cc2sn1-c1ccccc1
CCOc1ccccc1NCc1nnc(-c2ccccc2)o1
O=C(c1cc(-c2ccc(Cl)c(Cl)c2)on1)N1CCCCCC1
COc1ccc(C)cc1S(=O)(=O)Nc1ccccc1C
O=[N+]([O-])c1ccc(N(CC(O)CN2CCCCC2)S(=O)(=O)c2ccccc2)cc1 (stereo not given)
O=S(=O)(c1ccc2c(c1)nc1n2CCC1)N1CCOCC1
CCCc1nc2sc3ccccc3c(=O)c2c(=O)n1Cc1ccccc1
COc1ccc(CCNc2c([N+](=O)[O-])ncn2C)cc1OC
CCOc1ccccc1N(CC(=O)NCCc1ccc(OC)c(OC)c1)S(=O)(=O)c1ccccc1
COCc1[nH][nH]c(=O)c1C=NCC(=O)OC
N=C1C(c2nc(-c3ccc(F)cc3)cs2)=C(O)CN1Cc1ccc(Cl)cc1
CC(C)(C)c1[nH]nc2c1C(C1C=CCCC1)C(C#N)=C(N)O2 (stereo not given)
O=C(NC1CCCCC1)c1ccc(S(=O)(=O)NCc2ccco2)cc1
Cn1c(=O)c2c(-c3ccccc3)n(Cc3cccnc3)cc2n(C)c1=O
CCOC(=O)c1c(C)[nH]c(C(=O)NCCN2CCOCC2)c1C
O=C(CCCN1C(=O)/C(=C/c2ccccc2)SC1=S)Nc1ccc(C(=O)O)c(O)c1
O=C(CCCN1C(=O)/C(=C/c2cccs2)SC1=S)Nc1ccc(O)c(C(=O)O)c1
N=c1c(C(=O)NCc2ccco2)cc2c(=O)n3ccccc3nc2n1C1CCCC1
COc1cccc(CN2CCC(Oc3ccc(C(=O)N4CCCCC4)cc3)CC2)c1O
Cc1ccc(NC(=O)CN(C)CCOc2ccccc2)c([N+](=O)[O-])c1
CN1CCN(/N=C/c2nc(-c3ccccc3Cl)n3ccccc23)CC1
Cn1c(SCc2ccccc2C#N)nc2ccccc2c1=O
COc1cn(-c2ccccc2)nc1C(=O)NCc1ccccc1
C=CCSc1nnc(-c2ccc(Cl)cc2Cl)o1
CCOC(=O)C1=CN(c2cccc(F)c2)C=C(C(=O)OCC)C1c1cc(OC)c(O)c([N+](=O)[O-])c1
CCC1CC(CSc2ncn[nH]2)OC1=O (stereo not given)
COc1ccccc1CNC(=O)C(NC(=O)Nc1ccccc1)C(C)C (stereo not given)
CC(C)(C)/C=N/NC(=O)CNC(=O)c1ccc2c(c1)OCCO2
CS(=O)(=O)N(CC(=O)NCc1ccco1)c1ccc2c(c1)OCO2
COc1cc(NC(=O)COC(=O)CNC(=O)c2ccc(C)cc2)c(C)cc1[N+](=O)[O-]
CCOc1ccc(NC(=S)N2CCC(NC(=O)C3CCCCC3)CC2)cc1
CCc1ccc(NC(=S)Nc2cccc3cnccc23)cc1
S=C(Nc1ccc2nsnc2c1)N1CCCC1
Cc1ccc(NC(=S)Nc2cccc3cnccc23)cc1
Fc1ccc(NC(=S)Nc2ccc3nccnc3c2)cc1
COc1cc(/C=N/N2CCN(C3c4ccccc4-c4ccccc43)CC2)cc(OC)c1OC
Cc1ccc(CSc2nc3c(c(=O)[nH]2)C(c2ccncc2)C2=C(CCCC2=O)N3)cc1 (stereo not given)
CC(=O)c1cccc(NC(=O)c2csc(-n3nc(C)cc3C(F)(F)F)n2)c1
CCCC(C(=O)NC(C)(C)C)N(CC1CCCO1)C(=O)CNS(=O)(=O)c1ccc(F)cc1 (stereo not given)
CC(=O)Nc1ccc(SCCC2CCCCN2C)cc1 (stereo not given)
CCOc1ccc(-n2cnc3sc4c(c3c2=O)CCCC4)cc1
C[N+](C)(C)CCC(=O)N1C/C(=C/c2ccccc2)C(=O)/C(=C\c2ccccc2)C1
O=C(CN1C(=O)c2ccc([N+](=O)[O-])cc2C1=O)Nc1nnc(C2CC2)s1
Cc1ccc(NC(=O)c2cc([N+](=O)[O-])ccc2NCc2cccnc2)cc1Cl
CC(=O)N1CCc2cc(Br)cc(S(=O)(=O)NCCCN(C)Cc3ccccc3)c21
CN1CCC(=NNC(=O)c2cn(-c3ccccc3)nc2-c2ccccc2)CC1
Cc1ccccc1-c1noc(C23CC4CC(CC(C4)C2)C3)n1
CCOC(=O)C1CCCN(C(=O)c2ccc(OC(C)=O)cc2)C1 (stereo not given)
Cc1nnc(Sc2cc(NCCO)c([N+](=O)[O-])c3nonc23)s1
CC(C)CNC(=O)c1cnn2c(C(F)(F)F)cc(C(F)(F)F)nc12
Nc1c(Br)cc(Br)c2c1[nH]c(=O)c1ccccc12
CCOc1cc(N2CCOCC2)c(OCC)cc1NC(=O)c1cnccn1
COc1cc(/C=N/n2c(C)nnc2C)cc(OC)c1OC
O=C(c1ccccc1OCc1ccccc1Br)N1CCN(c2ncccn2)CC1
CSc1nnc(-c2ccco2)c(-c2ccco2)n1
N#Cc1ccc(-c2ccco2)nc1SCc1ccccc1
CCOC(=O)CC(NS(=O)(=O)c1ccc2[nH]cc(C(=O)O)c(=O)c2c1)c1ccc(OCC)c(OC)c1 (stereo not given)
O=C(/C=C/c1ccc(OCCCF)cc1)N1CCN(Cc2ccccc2)CC1
